Bioassay records from PubChem.
Rows were chosen to be rich in hits. Some 5.2% of all compounds tested hit in one or more screens of this group.
esBAF inh = Bmi1 luciferase reporter increase in mESCs, primary screen, esBAF inhibitor project, mouse ES cells, Bmi1 luciferase knock-in, single point. 24 h; 100% = twice the neutral-well signal. reporter increase, % at 12.5 µM. 350,000 compounds, 2% hits. AID 602393, 2012; in the data active = activation above about 40%;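 also: 0% = median of the plate's neutral control wells and 100% = double that signal; a rise in the Bmi1 reporter signal indicates esBAF inhibition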
NadD block = inhibitors of S. aureus NadD, primary screen, biochemical, colorimetric, uHTS. Nicotinate-nucleotide adenylyltransferase NadD (Staphylococcus aureus N315). purified NadD enzyme, colorimetric absorbance read-out. inhibition, % at 20 µM. 360,000 compounds, 0.78% hits; in the data active = inhibition above about 26%
Vif imaging = HIV Vif self-association inhibitors, primary screen, imaging, HEK293T, single point; HEK293T cells, Vif self-association by quenched fluorescence, 24 h; inhibition, % at 7.49 µM; 340,000 compounds, 0.35% hits; AID 602346, 2012; in the data active = inhibition above about 50%, passing the limit was not always enough
NR3A LBD binder = binders of NR3A ligand-binding domain, primary screen, biophysical, differential scanning fluorimetry, uHTS. NR3A LBD differential scanning fluorimetry, Tm shift; 0% = protein alone, 100% = glycine-bound protein. Glutamate receptor ionotropic, NMDA 3A (GRIN3A) ligand-binding domain. 340,000 compounds, 2.5% hits. Tm shift relative to glycine control, % at 25 µM;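 active = melting temperature shift of at least 10% of the positive control shift, at one fixed dose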
SKN-1 inh = suppressors of acrylamide-induced Pgst-4::GFP reporter in worms, primary screen, SKN-1 inhibitor project, whole organism, uHTS, GFP/RFP fluorescence ratio, strain VP596; C. elegans VP596 Pgst-4::GFP/RFP ratio, 24 h; inhibition, % at 21.8 µM; 360,000 compounds, 0.49% hits; AID 624304, 2012;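 active = interference check ratio from 0.5 to 1.5 plus GFP to RFP signal ratio inhibition reaching or exceeding a fixed threshold, cut at about 30% in these data, passing the limit was not always enough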
SMARCA2 activ = SMARCA2 (BRM) function activators, primary screen, cell-based, luminescence, high throughput; MG213 cells, MMTV-luciferase reporter, dexamethasone, overnight; activation, % at 9.1 µM; 370,000 compounds, 1% hits; AID 652017, 2013; in the data active = activation above about 7.8%;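 also: 0% = vehicle wells and 100% = reference activator wells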
SMARCA2 act conf = SMARCA2 (BRM) function activators, confirmation, cell-based, luminescence, triplicate. 3,500 compounds, 30% hits. AID 652260, 2013. MG213 cells, MMTV-luciferase with dexamethasone, overnight; MG213 cells expressing E1A, Rb sequestered; DMSO wells 0%, reference activator 100%. activation, % at 9.1 µM. shares compounds with SMARCA2 activ;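 active = activation above its plate's cutoff, the mean activation of tested wells plus 3 SD, cut at about 7.9% in these data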
GAL4-VP16 Luc = GAL4-VP16 luciferase reporter activation, counter-screen for SMARCA2 (BRM) activator project, cell-based, pG5luc, luminescence, high throughput; shares compounds with SMARCA2 activ; HEK293 GAL4-VP16 pG5luc reporter; scaled: DMSO wells 0%, SAHA wells 100%; activation, % at 9.1 µM; 3,500 compounds, 41% hits;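 active = activation above the solvent-only control well mean plus 3 SD, averaged across control plates, cut at about 5.2% in these data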
* marks the source's active call; other numbers are inactive results; x = no result given.

SMILES	esBAF inh	NadD block	Vif imaging	NR3A LBD binder	SKN-1 inh	SMARCA2 activ	SMARCA2 act conf	GAL4-VP16 Luc
O=C1c2nc3cc(-c4ccco4)[nH]n3c(=O)c2CN1C1CCCCC1	x	-2	1	2	9	11*	-2	2
CC(=O)Nc1c(C(=O)O)oc2ccccc12	33	-2	0	0	-6	8.1*	0	0
CN(C)c1ccc(NS(=O)(=O)c2cc(Cl)ccc2Cl)cc1	x	-3	2	-20	1	2	x	x
CC(=O)Cn1cnc2sc(-c3ccccc3)cc2c1=O	x	0	3	3	18	3	x	x
COCCNc1ncnc2c1cnn2-c1ccc(Cl)cc1	11	-1	10	0	9	8.4*	17*	10*
Cn1c(CNC(=O)C2CCCCC2)cc2ccccc21	2	-4	9	-1	16	8.2*	-1	0
O=C(C[C@H]1CC[C@@H]2[C@H](COC[C@@H](O)CN2Cc2ccc3c(c2)OCO3)O1)Nc1ccccc1	-7	x	x	x	x	x	x	x
Cc1ccc(OCC(=O)NCCO)cc1C	5	-3	2	-1	9	10*	1	5
CC(=O)Nc1nnc(Cc2ccccc2)s1	-2	-5	-3	2	-22	13*	2	1
C[C@@H]1CCCCO[C@@H](CN(C)C(=O)Nc2ccc3c(c2)OCO3)[C@H](C)CN([C@H](C)CO)C(=O)c2cc(N(C)C)ccc2O1	-4	x	x	x	x	x	x	x
COc1ccc(NC(=S)NNC(=O)c2cccs2)cc1	x	-4	-3	4	-15	8.8*	0	4
Nc1cccc(NC(=O)c2cccs2)c1	19	12	9	-14	-13	-2	x	x
CC(C)(C)Nc1ncnc2c1cnn2-c1ccccc1	0	0	0	-1	19	8.3*	11*	13*
O=C(Nc1ccc(CCC(=O)N2CCCC2)cc1)c1ncn[nH]1	0	1	18	0	-6	8.2*	-5	2
O=C(Nc1nc2c(F)cc(F)cc2s1)c1ccccn1	-73	11	7	-2	37*	11*	-14	20*
O=C(Oc1c(CN2CCOCC2)cc(Cl)c2cccnc12)c1ccccc1Cl	10	-7	-6	1	2	19*	-1	1
CC(C)OCCCNC1=C(Cl)C(=O)c2ccccc2C1=O	x	-3	-4	-1	7	9.4*	6	2
c1ccc(CSc2nc3ncccn3n2)cc1	35	1	-5	1	4	8.7*	12*	8.8*
O=C(c1cc2cc(Br)ccc2[nH]1)N1CCc2ccccc21	31	0	0	-5	-10	-1	x	x
COc1ccc(S(=O)(=O)N(C)C[C@H]2Oc3c(NS(=O)(=O)c4ccc(F)cc4)cccc3C(=O)N([C@@H](C)CO)C[C@H]2C)cc1	-2	x	x	x	x	x	x	x
CC(/C=N/NC(=O)c1cccs1)=C\c1ccco1	98*	4	21	3	-8	9.2*	9.3*	12*
Cc1ccc(-c2ccc3c(c2)O[C@@H](CN(C)C(=O)Nc2ccc(F)cc2)[C@H](C)CN([C@@H](C)CO)S3(=O)=O)cc1	-4	x	x	x	x	x	x	x
CC(=O)c1cccc(NC(=S)NC(=O)C(C)C)c1	3	-1	87*	-2	9	8.7*	-1	0
COc1ccc2noc3c2c1C(=O)c1ccccc1-3	-3	0	-11	-364	-48	16*	8.4*	2
C[C@@H]1CN(S(=O)(=O)c2ccc3c(c2)OCCO3)CCN1S(=O)(=O)c1c(F)cccc1F	-2	-9	2	3	7	-1	x	x
SMILES	esBAF inh	NadD block	Vif imaging	NR3A LBD binder	SKN-1 inh	SMARCA2 activ	SMARCA2 act conf	GAL4-VP16 Luc
COCCNc1c(-c2cc3ccc(C)c(C)c3[nH]c2=O)nc2ccccn12	x	-2	-1	-1	5	10*	18*	6.4*
Cc1cccc(C)c1NC(=S)Nc1ccc(Cl)c(Cl)c1	-8	4	-2	-1	3	2	x	x
COc1ccc(N=Nc2ccc(N)nc2N)cc1	17	-8	-2	-16	26	12*	11*	20*
O=C(Nc1nnc(S(=O)(=O)Cc2ccc(F)cc2)s1)c1ccccc1F	3	-3	-6	2	-11	-1	x	x
CCCC(=O)Nc1ccc(Br)cn1	-2	4	-18	0	8	-1	x	x
COc1ccc(-c2cnc3c(NC=O)cc(-c4cc(OC)c(OC)c(OC)c4)cn23)cc1OC	6	-4	-4	x	9	15*	24*	9.4*
Cn1c(=O)cc(SCC(=O)NCCC2=CCCCC2)c2ccc(Cl)cc21	x	-5	1	-8	-1	8.3*	5	2
Cc1ccc(S(=O)(=O)N(C)C[C@H]2OCCCC[C@H](C)Oc3ccc(NS(C)(=O)=O)cc3C(=O)N([C@@H](C)CO)C[C@H]2C)cc1	5	x	x	x	x	x	x	x
CO[C@H]1CN(C)C(=O)c2cc(NS(C)(=O)=O)ccc2OC[C@@H](C)N(Cc2ccccn2)C[C@@H]1C	-2	x	x	x	x	x	x	x
O=C(Nc1cccc(Cl)c1)c1cnn2cccnc12	39	0	2	2	-3	8.1*	8.3*	12*
CC(C)Oc1ccc(C(=O)OCC(=O)c2ccc[nH]2)cc1	65*	-1	4	2	10	12*	9.4*	7.3*
Cc1ccc(OCC(=O)N2CCN(S(=O)(=O)c3ccc(Cl)cc3)CC2)c([N+](=O)[O-])n1	x	-4	-4	1	-3	1	x	x
